Source: PubChem BioAssay (Broad Institute)
T cruzi growth-1: blocks T. cruzi growth in NIH3T3 culture. T. cruzi beta-gal in NIH3T3, GalScreen luminescence, 90 h. inhibition, % at 8.34 µM. 77,000 compounds, 5.9% hits;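 active = mean inhibition above about 93%, with at least 55% of replicates each passing it, limit read from the data, passing the limit was not always enough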
C diff growth: inhibitors of Clostridium difficile growth. Clostridium difficile clinical isolate growth, OD600, 24 h; stronger effect = lower value. growth activity, negative = inhibition, % at 16 µg/mL (by protocol). 86,000 compounds, 0.25% hits. AID 1259249;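 active = mean growth activity at or below -80% and every replicate also at or below -80%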;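 also: 0% = DMSO wells and -100% = levofloxacin 16 µg/mL wells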
Pf Dd2 inh: blocks growth of Plasmodium falciparum Dd2 parasites; activity change, % at 10 µM; 94,000 compounds, 2.3% hits; P. falciparum Dd2 growth, SYBR Green, 72 h; stronger effect = lower value; in the data active = activity change below about -80%
T cruzi growth-2: blocks T. cruzi growth in NIH3T3 host cells; AID 651739; shares compounds with T cruzi growth-1; T. cruzi beta-gal in NIH3T3, GalScreen luminescence, 90 h; 5,600 compounds, 72% hits; inhibition, % at 8.35 µM;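 active = mean replicate inhibition above about 95% and at least 55% of replicates individually reaching it, limit read from the data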
T cruzi growth-3: inhibitors of T. cruzi proliferation. shares compounds with T cruzi growth-1. 5,600 compounds, 21% hits. inhibition, % at 2.09 µM. T. cruzi beta-gal in NIH3T3, GalScreen luminescence, 90 h;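 active = mean inhibition above about 95%, with at least 55% of replicates also reaching it, limit read from the data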;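 also: plate controls were neutral control median for no effect and positive control median for full effect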
3T3 cytotox: cytotoxicity in mouse NIH/3T3 fibroblasts; shares compounds with T cruzi growth-1; NIH/3T3 viability, CellTiter-Glo ATP luminescence, 90 h; cytotoxicity (signal decrease), % at 8.35 µM; 5,600 compounds, 14% hits;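 active = mean signal decrease across replicates above about 35% based on untreated-well scatter, with enough replicates individually passing, limit read from the data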;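 also: 0% = median of neutral control wells and 100% = median of positive control wells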
NIH3T3 tox 2: kills mouse NIH/3T3 fibroblasts; 5,600 compounds, 56% hits; shares compounds with T cruzi growth-1; inhibition, % at 24.9 µM; AID 651744; NIH/3T3 viability, CellTiter-Glo ATP luminescence, 90 h;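 active = mean loss of cell viability signal at or above a set limit, and enough replicates individually reaching it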;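 also: 0% = median of neutral control wells and 100% = median of positive control wells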
An asterisk follows results filed as active. A selection: hits, their analogues and other compounds. The true share with any hit is near 6.7%.

What do the screens show for `C[C@@H]1CN([C@H](C)CO)C(=O)c2cc(NS(=O)(=O)c3ccc(Cl)cc3)ccc2O[C@@H](C)CCCCO[C@H]1CN(C)S(=O)(=O)c1ccccc1`?
C diff growth: -1; Pf Dd2 inh: -36

How did COc1cccc(-c2ccc3c(c2)[C@H]2[C@H](CCN2S(=O)(=O)c2ccccc2OC)[C@@H](CO)N3C)c1 do in these assays?
T cruzi growth-1: 6; C diff growth: 0; Pf Dd2 inh: -68

What do the screens show for `CC(C)(C)S(=O)N1Cc2cc(C(=O)NCCCN3CCOCC3)nc(-c3cccc(-c4cccc(F)c4)c3)c2[C@H]1CCO` (stereo partly drawn)?
T cruzi growth-1: 62; Pf Dd2 inh: -22

How did CCCC(=O)Nc1ccc2c(c1)OC[C@@H](C)N(C(=O)CC)C[C@@H](C)[C@H](OC)CN(C)C2=O do in these assays?
T cruzi growth-1: 12; Pf Dd2 inh: -6

How did O=C(Nc1ccccc1)N1CCCCN2[C@H](C1)[C@@H](c1ccc(C#Cc3ccccc3)cc1)[C@@H]2CO do in these assays?
T cruzi growth-1: 60; C diff growth: 14; Pf Dd2 inh: -29

How did C[C@@H]1CN([C@H](C)CO)C(=O)c2cc(NS(=O)(=O)c3cccs3)ccc2O[C@@H]1CN(C)Cc1ccc(-c2ccccc2)cc1 do in these assays?
T cruzi growth-1: 93*; C diff growth: 14; Pf Dd2 inh: -1; T cruzi growth-2: -4; T cruzi growth-3: -33; 3T3 cytotox: 7; NIH3T3 tox 2: -11

What do the screens show for `CCc1cnc(N2[C@H](C#N)[C@@H](c3ccc(C#Cc4ccccc4F)cc3)[C@H]2CO)s1`?
T cruzi growth-1: 111*; C diff growth: 1; Pf Dd2 inh: -26; T cruzi growth-2: 103*; T cruzi growth-3: 101*; 3T3 cytotox: 11; NIH3T3 tox 2: 28*

Results for CO[C@@H](CN(C)Cc1cc(F)ccc1F)[C@H](C)CN(C(=O)Nc1ccc(F)cc1)[C@H](C)CO ?
T cruzi growth-1: -99; Pf Dd2 inh: -50

Results for C[C@H](CO)N1C[C@H](C)[C@@H](CN(C)C(=O)C2CC2)Oc2cc(-c3cccnc3)ccc2S1(=O)=O ?
T cruzi growth-1: 45; Pf Dd2 inh: 48

How did COc1cccc(C#Cc2cnc3c(c2)C(=O)N([C@@H](C)CO)C[C@@H](C)[C@H](CN(C)C(=O)C2CCCCC2)O3)c1 do in these assays?
T cruzi growth-1: 85*; C diff growth: 9; Pf Dd2 inh: -63; T cruzi growth-2: 100*; T cruzi growth-3: 84; 3T3 cytotox: 29; NIH3T3 tox 2: 101*

Results for Cn1cnc(S(=O)(=O)N2CCCCN3[C@H](C2)[C@H](c2ccc(-c4ccccc4)cc2)[C@@H]3CO)c1 ?
T cruzi growth-1: 103*; C diff growth: -3; Pf Dd2 inh: 6; T cruzi growth-2: 6; T cruzi growth-3: 11; 3T3 cytotox: -12; NIH3T3 tox 2: -16

Results for CC(C)NC(=O)N(C)C[C@H]1Oc2cc(C#Cc3ccccn3)ccc2S(=O)(=O)N([C@H](C)CO)C[C@H]1C ?
T cruzi growth-1: 111*; C diff growth: -4; Pf Dd2 inh: -24; T cruzi growth-2: 99*; T cruzi growth-3: 46; 3T3 cytotox: 4; NIH3T3 tox 2: 40*

How did Cc1noc(C)c1NC(=O)Nc1cccc2c1O[C@@H](CN(C)C(=O)NC1CCCCC1)[C@@H](C)CN([C@@H](C)CO)C2=O do in these assays?
T cruzi growth-1: 0; C diff growth: -1; Pf Dd2 inh: 20

Results for COc1ccccc1C#Cc1ccc2c(c1)O[C@@H](CN(C)Cc1ccccc1)[C@@H](C)CN([C@@H](C)CO)S2(=O)=O ?
T cruzi growth-1: 122*; C diff growth: -1; Pf Dd2 inh: -14; T cruzi growth-2: 104*; T cruzi growth-3: 106*; 3T3 cytotox: -19; NIH3T3 tox 2: 7

Results for C[C@H]1CN([C@@H](C)CO)C(=O)c2c(c3ccccc3n2C)-c2ccccc2CO[C@@H]1CN(C)C(=O)[C@@H](Cc1ccccc1)N(C)C ?
T cruzi growth-1: -9; C diff growth: -9; Pf Dd2 inh: -15
